# GPR32 ag = qHTS for Agonists of Human Resolvin D1 Receptor DRV1; Probable G-protein coupled receptor 32 (Homo sapiens), O75388; CHO-K1 GPR32 beta-arrestin PathHunter luminescence, 90 min; zero percent set by DMSO-only wells; activation, % at 76.9 µM; 2.5% of 48,000 active; AID 1346428, 2018;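 active = activation of at least 60% and not above a set upper limit, about 1 call in 100 departs from these limits; inconclusive = activation of 40% to 60%, or above that upper limit; inactive = activation under 40%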; note: 0% is about no effect
#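 Cells are plated overnight, treated with compounds in DMSO for 90 minutes at 37 °C, and developed with PathHunter detection reagent for 1 hour before luminescence is read; signal reflects beta-arrestin binding to GPR32 in engineered CHO-K1 cells.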
# B2AR arrestin ag = qHTS assay of beta-arrestin-biased ligands of beta2-adrenergic receptor: NCGC Sytravon Library Screen | HTLA Tango cells, beta-arrestin recruitment, luciferase luminescence, 18 h | Potency, µM (highest dose often 46.1 µM), hits mostly activators | 44,000 tested, under 10 active | AID 1347077, 2019;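 note: potency is the fitted concentration of half-maximal effect; 0% = DMSO and full agonism = EC100 isoproterenol or metaproterenol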
#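 First, Tango cells carrying beta2-AR and beta-arrestin fusions received compound up to 46 microM. After 18 hr at 37 degrees C, luciferase substrate was added for 15 minutes, then luminescence gave %Activity for curve fitting.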
# HTT promoter inh = Primary qHTS for Identification of Small Molecule Inhibitors of Huntingtin Promoter Activity | HEK293 HTT promoter firefly luciferase reporter, 24 h | Potency, µM (top dose mostly 57.5 µM), for inactives: at the top dose activity change, negative = inhibition, most hits filed as inhibitors | 0.93% of 48,000 active | AID 1508623, 2021; note: potency is the fitted concentration of half-maximal effect; nearly all actives have a fitted effect of over 50% in size
#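 HEK293 luciferase promoter-reporter cells (2,500/well) plated 24 h, then compounds added at up to 57.5 uM final for 24 h at 37 °C. Firefly luminescence by Dual-Glo, normalized to vehicle (0%) and zero RLU (-100%).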
# GALC G270D up = A Novel Cell-Based Assay to Identify Small Molecules for B -Galactocerebrosidase | 0.1% of 45,000 active | Potency, µM (highest dose often 57.5 µM), usual class: activators | 145M-Twi-hGALC-G270D cells (Twitcher mouse brain line with human GALC G270D), HMU-beta-Gal fluorescence, 48 h | P54803 | AID 1159614, 2016; note: potency is the fitted concentration of half-maximal effect; 0% is about no effect; nearly all actives have a fitted effect of over 65% in size
#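 Live 145M-Twi cells (Twitcher mouse brain-derived, GALC-null) stably expressing human GALC-G270D, with a wild-type GALC line, were compound-treated. Residual GALC activity was then read as fluorescence from 0.1 mM final HMU-β-gal at pH 5.2; higher signal means activation.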
# HTT-AS act = Primary qHTS for Identification of Small Molecule Activators of Huntingtin-Antisense Promoter Activity. HEK293 HTT-AS promoter firefly luciferase reporter, 24 h; response scale: percent change from vehicle, -100% = no light. Potency, µM (highest dose often 57.5 µM), for the others: at the highest dose activity change, positive = activation, actives largely listed as activators. 0.24% of 48,000 active. AID 1508624, 2021; note: potency is the fitted concentration of half-maximal effect; nearly all actives have a fitted effect of over 55% in size
#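 Quantitative HTS used concentration series of up to 57.5 uM final on HEK293 luciferase reporter cells, 24 h at 37 degrees C. Readout was Dual-Glo firefly luminescence.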
# FH mod = Identification of activators of human fumarate hydratase by quantitative high-throughput screening. FH coupled MDH/diaphorase resazurin fluorescence, 15 min. Potency, µM (top dose mostly 79.9 µM), inactives show at the highest dose activity change, negative = inhibition, hits mostly inhibitors. 0.22% of 54,000 active. Fumarate hydratase, mitochondrial (Homo sapiens), P07954; note: potency is the fitted concentration of half-maximal effect; % is set by controls: 0 for no effect and ±100 for the full control effect; the screen sought activators but most active calls are inhibition curves; nearly all actives have a fitted effect of over 45% in size
# Target sequence (P07954 whole entry, looked up): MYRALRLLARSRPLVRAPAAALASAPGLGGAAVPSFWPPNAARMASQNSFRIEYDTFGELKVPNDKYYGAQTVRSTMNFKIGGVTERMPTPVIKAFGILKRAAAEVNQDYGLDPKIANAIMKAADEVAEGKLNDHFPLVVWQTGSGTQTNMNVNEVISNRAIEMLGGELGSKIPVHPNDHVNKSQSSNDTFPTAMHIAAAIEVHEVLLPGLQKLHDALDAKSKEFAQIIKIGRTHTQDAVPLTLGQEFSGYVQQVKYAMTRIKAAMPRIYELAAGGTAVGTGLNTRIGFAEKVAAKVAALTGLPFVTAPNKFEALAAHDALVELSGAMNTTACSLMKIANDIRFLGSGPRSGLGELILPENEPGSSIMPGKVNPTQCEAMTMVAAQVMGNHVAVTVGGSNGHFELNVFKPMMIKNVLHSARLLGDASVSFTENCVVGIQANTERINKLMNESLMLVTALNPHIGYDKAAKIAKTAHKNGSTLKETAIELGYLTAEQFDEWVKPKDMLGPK
# Active calls of the source: *; i = inactive; ? = inconclusive; / = no result shown; ! = not confirmed by another sample; [ ] = dose if it differs, or a comment. Shown are actives, neighbours in structure and some others; about 3.7% of the full set was active somewhere. Unless noted, calls come from the whole dose curve; as a rule, active = well fitted curve in the direction sought with a large enough effect; inconclusive = small, poorly fitted or top-dose-only effect, or another doubt; inactive = no such curve, though single readings can be large; an effect the other way counts as inactive or inconclusive.
SMILES,GPR32 ag,B2AR arrestin ag,HTT promoter inh,GALC G270D up,HTT-AS act,FH mod
COc1ccccc1NC(=O)COc1ccc(-c2nn(C)c(=O)c3ccccc23)cc1,95.1*,i,?,i,-34.2%,-14.3%
CCC(C)SSc1ncc[nH]1 (stereo unspecified),/,/,-16.9%,/,-2.4%,7.0%[53.3 µM]
Cc1cc(O)c2ccccc2c1O,80.6*,/,?,i,-83.6%,?
COc1cc(O)c2c(c1)/C=C/C[C@H](O)[C@H](O)C(=O)/C=C\C[C@H](C)OC2=O,/,/,/,/,/,-5.7%
C[C@@H](Oc1cc(-n2cnc3ccc(OC4CCN(C)CC4)cc32)sc1C(N)=O)c1ccccc1Cl,/,/,/,/,/,-9.0%
CC1CC(=O)C2=C(O1)OC1(C)CCC3C(C)(C)C4OC4C(=O)C3(C)C1C2 (stereo unspecified),/,/,/,/,/,0.0%[53.3 µM]
COc1cc(-c2cc3n(C)c(C)c(CCC(=O)NC4CCCCC4)c(=O)n3n2)cc(OC)c1OC,-8.9,i,-1.0%,i,-11.6%,0.1%
COc1c(Cl)cc(C(=O)Nc2cccc(-c3nc4ccccc4[nH]3)c2)cc1Cl,106.0*,i,-24.7%,i,-36.1%,-11.6%
CN[C@H](C(=O)N[C@H](C(=O)N(C)[C@H](/C=C(\C)C(=O)O)C(C)C)C(C)(C)C)C(C)(C)c1ccccc1,/,/,/,/,/,2.8%
COc1ccc(Cn2c(SCC(=O)Nc3ccc(OC)cc3)nc3ccccc32)cc1,15.7,i,?,i,-30.4%,-11.3%
CCCCNC(=O)c1ccc(-c2nc(CS(=O)(=O)c3ccc(C)cc3)c(C)o2)cc1,69.4*,i,?,i,-15.6%,-10.8%
O=C(NCc1ccc(Cl)cc1Cl)c1cccc(N2CCCS2(=O)=O)c1,61.7*,i,?,i,-31.7%,0.0%
Cc1ccc(-c2csc(=Nc3ccccc3)n2CCCO)cc1,86.0*,i,?,i,-39.7%,-20.2%
COc1ccccc1CNC(=O)c1ccc(-c2nc(CN3CCc4ccccc43)c(C)o2)cc1,-12.1,i,17.8µM*,i,-36.6%,-30.0%
C=C1CCC2C(C)(C(=O)O)CCCC2(C)C1CCC1=CCOC1=O (stereo unspecified),/,/,/,/,/,0.9%[53.3 µM]
Cc1cc(O)c(C)c(C)c1O,-11.4,/,-2.1%,i,-3.9%,3.5%[53.3 µM]
CC1=C(C(=O)OCc2ccc(C)cc2)C(c2ccccc2F)CC(=O)N1 (stereo unspecified),66.8*,i,?,i,-42.5%,-23.2%
Cc1cc(Br)ccc1NC(=O)c1coc(=O)c2ccccc12,71.9*,i,?,i,-30.0%,-4.3%
CNC(=O)c1c[nH]c2ccc(S(=O)(=O)Nc3cccc(Cl)c3C)cc2c1=O,-4.3,i,-20.8%,i,-49.6%,-10.5%
CC[C@@H](Nc1c(Nc2cccc(C(=O)N(C)C)c2O)c(=O)c1=O)c1ccc(C)o1,/,/,/,/,/,-0.1%
Cc1nc(-c2cccc(F)c2)sc1CCNC(=O)c1ccc(F)c(F)c1,62.6*,i,-29.2%,i,-25.3%,?
Cc1cc(Nc2nc(NC(C)c3ccc(F)cc3)c(C#N)cc2F)n[nH]1 (stereo unspecified),/,/,/,/,/,-9.2%
Cc1ccc(NS(=O)(=O)c2cc(Br)cc3c2N(C(=O)C2CC2)CC3)cc1C,31.3,i,5.62µM*,i,-61.8%,-8.8%
CCOc1ccc(-c2cc(CCCC(=O)NCCc3ccc(OC)c(OC)c3)no2)cc1,19.6,i,?,i,-81.0%,-13.9%
COc1ccc(S(=O)(=O)Nc2ccc3oc4c(c3c2)C(=O)CC(C)(C)C4)cc1,64.3*,i,?,i,-34.5%,-17.1%
SMILES,GPR32 ag,B2AR arrestin ag,HTT promoter inh,GALC G270D up,HTT-AS act,FH mod
CC(=O)Nc1cccc(-c2nc(-c3ccccc3)no2)c1,-0.3,i,55.6%,i,1.12µM*,-14.3%
CC1=C(CO)C(=O)O[C@@H]([C@@H](C)[C@H]2CC[C@H]3[C@@H]4C[C@H]5O[C@]56[C@@H](O)C=CC(=O)[C@]6(C)[C@H]4CC[C@]23C)C1,/,/,/,/,/,9.2%[53.3 µM]
Cc1ccc(-c2ncn(-c3ccc(Nc4nccc(-c5cccc(N6CCOCC6)c5)n4)cc3)n2)cn1,/,/,68.5%,/,1.22µM*,9.0%[53.3 µM]
Cc1cccc(C(=O)Nc2ccccc2-c2nc(-c3ccccc3)no2)c1,-4.3,i,9.9%,i,-1.8%,1.4%
CCc1cccc(CC)c1-n1c(C=C(C)C)c(C(=O)N2CCNCC2)cc(-c2nc(-c3ccc(C(F)(F)F)cc3)cs2)c1=O,/,/,/,/,/,-15.0%[53.3 µM]
Cc1c(C(=O)OC2CCCCCC2)[nH]c2c1C(=O)CC(c1ccccc1)C2 (stereo unspecified),78.6*,i,?,i,-25.3%,1.3%
O=C(CCS(=O)(=O)c1cccs1)Nc1ccc(C(=O)Nc2cccc(Cl)c2)cc1,65.3*,i,-3.0%,i,5.7%,-21.4%
CC1CCN(S(=O)(=O)c2nnc(NC(=O)c3cccc(Cl)c3)s2)CC1,68.5*,i,?,i,-69.7%,-2.3%
CCOc1ccc(NS(=O)(=O)c2ccc3[nH]cc(C(=O)NC4CCCC4)c(=O)c3c2)cc1,?,i,-23.7%,i,-37.5%,-16.7%
CCc1ccc(NC(=O)CSc2nc3n[nH]c(C)c3c(=N)n2-c2ccccc2C)cc1,61.7*,i,?,i,-29.4%,-0.7%
CCOc1ccc(NCc2cccn2-c2nnc(N3CCC(C(=O)NCc4ccccc4Cl)CC3)s2)cc1,-24.3,i,22.4µM*,i,-56.6%,-16.3%

# Source: PubChem
